Compound activity as filed in PubChem BioAssay.
In the library only some 6.8% were active in any assay of this set; here they are far more common.
C diff growth: blocks growth of Clostridium difficile; growth activity, negative = inhibition, % at 16 µg/mL (by protocol); Clostridium difficile clinical isolate growth, OD600, 24 h; hits give low values; AID 1259249; 86,000 compounds, 0.25% hits;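 active = mean growth activity at or below -80% and every replicate also at or below -80%; inconclusive = mean at or below -80% but some replicate above -80%; inactive = mean growth activity above -80%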
Pf Dd2 inh: inhibitors of Plasmodium falciparum Dd2 growth | activity change, % at 10 µM | 94,000 compounds, 2.3% hits | P. falciparum Dd2 growth, SYBR Green, 72 h; hits give low values; in the data active = activity change below about -80%; inconclusive = no clear call, values can overlap the other calls
T cruzi growth: T. cruzi proliferation inhibition; T. cruzi beta-gal in NIH3T3, GalScreen luminescence, 90 h; inhibition, % at 8.34 µM; 77,000 compounds, 5.9% hits; AID 624255;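 active = mean inhibition above about 93%, with at least 55% of replicates each passing it, limit read from the data, passing the limit was not always enough; inconclusive = only one of those two conditions holds; inactive = neither condition holds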
Hits are given with their value; n = inactive; u = inconclusive; x = no result given.

SMILES	C diff growth	Pf Dd2 inh	T cruzi growth
C[C@@H]1CCCCO[C@H](CN(C)S(=O)(=O)c2cccs2)[C@@H](C)CN([C@H](C)CO)C(=O)c2cc(NC(=O)Nc3ccc(F)cc3)ccc2O1	n	n	n
CO[C@@H]1CN(C)C(=O)c2ccc(NC(=O)Nc3ccc4c(c3)OCO4)cc2OC[C@@H](C)N(C(C)=O)C[C@H]1C	x	n	x
N#C[C@@H]1[C@@H](c2ccc(C3=CCCCC3)cc2)[C@H](CO)N1C(=O)c1ccccn1	n	n	n
CO[C@@H]1CN(C)C(=O)c2ccc(NC(=O)c3ccc(-c4ccccc4)cc3)cc2OC[C@@H](C)NC[C@@H]1C	n	-86	x
O=C(Nc1cc(F)ccc1F)N1CC(=O)N2[C@H](CO)[C@@H](c3ccc(C#CC4CCCCC4)cc3)[C@@H]2C1	n	-81.8	x
COc1ccc(NC(=O)Nc2ccc3c(c2)C(=O)N([C@@H](C)CO)C[C@H](C)[C@@H](CN(C)CC2CC2)OCCCC[C@H](C)O3)cc1	x	-89.8	n
C[C@@H]1CN([C@H](C)CO)C(=O)c2cc(NC(=O)c3ccncc3)ccc2O[C@@H](C)CCCCO[C@@H]1CN(C)C(=O)C1CCCCC1	n	n	n
Cc1ccc(-c2ccc3c(c2)O[C@H](CN(C)C(=O)C2CCC2)[C@H](C)CN([C@H](C)CO)S3(=O)=O)cc1	n	n	n
CC(C)NC(=O)Nc1ccc2c(c1)CC(=O)N([C@H](C)CO)C[C@@H](C)[C@H](CN(C)Cc1ccc(Cl)c(Cl)c1)O2	n	n	x
C[C@@H]1CN([C@H](C)CO)C(=O)c2cccc(NC(=O)c3ccc(-c4nccs4)cc3)c2O[C@H]1CN(C)Cc1ccc2c(c1)OCO2	n	-92	n
C[C@@H]1CN([C@H](C)CO)S(=O)(=O)c2ccc(C#Cc3ccncc3)cc2O[C@H]1CN(C)C	n	n	n
CCC(=O)N(C)C[C@H]1Oc2cc(C#CC3CCCCC3)ccc2S(=O)(=O)N([C@@H](C)CO)C[C@@H]1C	n	n	n
C[C@@H]1CCCCO[C@@H](CN(C)C(=O)Nc2ccc(F)cc2)[C@H](C)CN([C@H](C)CO)C(=O)c2cc(NS(=O)(=O)c3ccc(F)cc3)ccc2O1	n	n	n
C[C@H]1CN([C@@H](C)CO)C(=O)Cc2cc(NC(=O)Nc3ccc(C(F)(F)F)cc3)ccc2O[C@@H]1CN(C)C(=O)Nc1cccc2ccccc12	n	n	n
COCCNC(=O)C[C@H]1C[C@@H]2c3cc(NC(=O)C4CCC4)ccc3O[C@@H]2[C@H](CO)O1	n	n	x
CN(C)CC#Cc1ccc([C@H]2[C@@H](CO)N(C(=O)C3CCCC3)[C@H]2C#N)cc1	n	n	n
COc1ccc(CN(C)C[C@@H]2Oc3c(NS(=O)(=O)c4ccc(OC)cc4)cccc3C(=O)N([C@H](C)CO)C[C@H]2C)cc1	n	n	n
COc1ccccc1CNC(=O)C[C@H]1C[C@H]2c3cc(NC(=O)Cc4ccncc4)ccc3O[C@H]2[C@@H](CO)O1	n	-82	n
COCc1cn(CC[C@H]2CC[C@@H](NC(=O)Nc3ccc(F)cc3)[C@H](CO)O2)nn1	n	n	n
COC(=O)[C@H]1[C@H](CO)[C@H]2Cn3c(ccc(-c4cccc(OC)c4)c3=O)[C@H]2N1CC1CC1	n	n	n
O=C(NC1CCCC1)N[C@@H]1CC[C@@H](CC(=O)N2CCOCC2)O[C@H]1CO	n	n	x
C[C@H](CO)N1C[C@H](C)[C@H](CN(C)CC2CC2)Oc2ccc(NC(=O)Nc3cccc4ccccc34)cc2CC1=O	n	-89.2	x
C[C@H]1CN([C@@H](C)CO)C(=O)c2cc(-c3cncnc3)cnc2O[C@@H]1CN(C)C(=O)CN1CCOCC1	n	n	x
O=C(C1CCOCC1)N1C[C@H]2[C@@H](c3ccccc31)[C@H](CO)N2C(=O)Nc1ccccc1F	n	n	n
C[C@@H]1CN([C@H](C)CO)C(=O)c2cc(NC(=O)Cc3ccccc3)ccc2O[C@@H](C)CCCCO[C@@H]1CN(C)S(=O)(=O)c1cccs1	n	-81.1	n
SMILES	C diff growth	Pf Dd2 inh	T cruzi growth
C[C@@H]1CCCCO[C@@H](CN(C)C(=O)Nc2ccc(C(F)(F)F)cc2)[C@@H](C)CN([C@H](C)CO)C(=O)c2cc(NS(=O)(=O)c3ccccc3)ccc2O1	n	n	n
O=C(C[C@H]1CC[C@@H]2[C@H](COC[C@H](O)CN2C(=O)Nc2ccc(Cl)c(Cl)c2)O1)NCc1ccc(F)cc1	-91	n	n
OC[C@H]1[C@@H](c2ccc(/C=C/c3ccccc3)cc2)[C@H]2CN(Cc3ccncc3)CCCCN21	n	n	n
CC(=O)CC(=O)N1C(=O)N(C)[C@@]2(C)Oc3ccccc3[C@@H]1[C@H]2COC(=O)c1ccc([N+](=O)[O-])cc1	n	x	x
C[C@@H]1CCCCO[C@@H](CN(C)C(=O)c2ccccc2)[C@H](C)CN([C@@H](C)CO)C(=O)c2cc(NC(=O)c3ccccc3)ccc2O1	n	n	n
C[C@H]1CN([C@@H](C)CO)S(=O)(=O)c2ccc(C3=CCCC3)cc2O[C@H]1CN(C)C	n	n	n
COc1ccccc1S(=O)(=O)N1CC[C@H]2[C@H](CO)Nc3ccc(-c4ccccc4F)cc3[C@H]21	n	n	n
C[C@H](CO)N1C[C@H](C)[C@@H](CN(C)CC2CC2)OCCCC[C@H](C)Oc2ccc(NC(=O)Nc3ccc(C(F)(F)F)cc3)cc2C1=O	n	n	n
C/C=C/c1ccccc1[C@@H]1[C@H](C#N)N(c2nc(CC)cs2)[C@H]1CO	n	n	x
C[C@@H]1CN([C@@H](C)CO)C(=O)c2cccc(NC(=O)c3cnccn3)c2O[C@@H]1CN(C)Cc1ccc(-c2ccccc2)cc1	n	-87	n
O=C(NC1CCCCC1)N1CC(=O)N2[C@@H](CO)[C@H](c3ccc(/C=C/c4ccccc4)cc3)[C@@H]2C1	n	n	x
O=C(Nc1ccc(C(F)(F)F)cc1)Nc1ccc2c(c1)[C@H]1C[C@@H](CC(=O)N3CCc4ccccc4C3)O[C@@H](CO)[C@H]1O2	n	n	n
C[C@@H]1CN([C@@H](C)CO)C(=O)c2cccc(NC(=O)c3ccncc3)c2O[C@@H]1CN(C)Cc1ccccc1	n	n	n
C[C@@H]1CCCCO[C@H](CN(C)C(=O)Nc2ccc(C(F)(F)F)cc2)[C@@H](C)CN([C@@H](C)CO)C(=O)c2cc(NS(=O)(=O)c3ccc(Cl)cc3)ccc2O1	n	-84	n
O=C(NC[C@H]1CC[C@@H]2[C@@H](CN2Cc2cc(-c3ccccc3)on2)O1)c1ccc2c(c1)OCO2	n	n	x
O=C(Nc1cc(F)ccc1F)N[C@H]1CC[C@H](CCn2cc(C3CCCC3)nn2)O[C@H]1CO	n	n	x
CO[C@H]1CN(C)C(=O)c2ccc(NC(=O)c3nc4ccccc4s3)cc2OC[C@H](C)N(Cc2ccncc2)C[C@@H]1C	x	-93	x
